# Reference: PubChem BioAssay AID1159580 (chemical genetic matrix, 2015)
# Hit rate of the full screen: of about 5,500 compounds, about 2,000 (36%) were called active. Another 18% or so got no clear call; they are omitted. The list shows a part of the results. Unmarked numbers belong to inactive results. No stated cut-off is given here; in the data, active means normalized growth mostly below about 0.91 (no sharp cut-off); inconclusive means no clear call, values can overlap the other calls; inactive means mostly above about 0.92.
# Assay: chemical genetic growth profiling, strain panel (AID 1159580);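 further: tested at 20 µM; growth read once vehicle control cultures reached saturation at 30 °C; 1 = growth at the plate median or of vehicle wells; lower values mean less growth of the strain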
# Details: growth OD
# [1] = S. cerevisiae deletion strains, locus YDL101C, strain DUN1, active compounds read low
# [2] = S. cerevisiae deletion strains, locus YHR030C, strain SLT2, active compounds read low
smiles,measurement,setting,value
O=[N+]([O-])c1ccc(Sc2ccccc2)cc1O,normalized growth,"S. cerevisiae deletion strains, locus YAR019C, strain CDC15, active compounds read low",0.915
same,normalized growth,"S. cerevisiae deletion strains, locus YBL105C, strain PKC1, active compounds read low",0.925
same,normalized growth,"S. cerevisiae deletion strains, locus YBR135W, strain CKS1, active compounds read low",0.927
same,normalized growth,"S. cerevisiae deletion strains, locus YBR136W, strain MEC1, active compounds read low",0.924
same,normalized growth,"S. cerevisiae deletion strains, locus YBR160W, strain CDC28, active compounds read low",0.929
same,normalized growth,"S. cerevisiae deletion strains, locus YDL017W, strain CDC7, active compounds read low",0.929
same,normalized growth,"S. cerevisiae deletion strains, locus YDL028C, strain MPS1, active compounds read low",0.931
same,normalized growth,[1],0.914
same,normalized growth,"S. cerevisiae deletion strains, locus YDL108W, strain KIN28, active compounds read low",0.927
same,normalized growth,"S. cerevisiae deletion strains, locus YDL132W, strain cdc53, active compounds read low",0.909
same,normalized growth,"S. cerevisiae deletion strains, locus YDL214C, strain PRR2, active compounds read low",0.823
same,normalized growth,"S. cerevisiae deletion strains, locus YDR052C, strain DBF4, active compounds read low",0.943
same,normalized growth,"S. cerevisiae deletion strains, locus YDR054C, strain cdc34, active compounds read low",0.899
same,normalized growth,"S. cerevisiae deletion strains, locus YDR226W, strain ADK1, active compounds read low",0.958
same,normalized growth,"S. cerevisiae deletion strains, locus YDR477W, strain SNF1, active compounds read low",0.844
same,normalized growth,"S. cerevisiae deletion strains, locus YER123W, strain YCK3, active compounds read low",0.78
same,normalized growth,"S. cerevisiae deletion strains, locus YER133W, strain GLC7, active compounds read low",0.831
same,normalized growth,"S. cerevisiae deletion strains, locus YFL009W, strain cdc4, active compounds read low",0.91
same,normalized growth,"S. cerevisiae deletion strains, locus YFL029C, strain CAK1, active compounds read low",0.928
same,normalized growth,"S. cerevisiae deletion strains, locus YFR003C, strain YPI1, active compounds read low",0.928
same,normalized growth,"S. cerevisiae deletion strains, locus YFR019W, strain FAB1, active compounds read low",0.895
same,normalized growth,"S. cerevisiae deletion strains, locus YFR028C, strain CDC14, active compounds read low",0.959
same,normalized growth,"S. cerevisiae deletion strains, locus YGR040W, strain KSS1, active compounds read low",0.84
same,normalized growth,"S. cerevisiae deletion strains, locus YGR052W, strain FMP48, active compounds read low",0.817
same,normalized growth,"S. cerevisiae deletion strains, locus YGR092W, strain DBF2, active compounds read low",0.709
same,normalized growth,[2],0.904
same,normalized growth,"S. cerevisiae deletion strains, locus YHR079C, strain IRE1, active compounds read low",0.812
same,normalized growth,"S. cerevisiae deletion strains, locus YHR082C, strain KSP1, active compounds read low",0.838
same,normalized growth,"S. cerevisiae deletion strains, locus YHR205W, strain SCH9, active compounds read low",0.864
same,normalized growth,"S. cerevisiae deletion strains, locus YIL147C, strain SLN1, active compounds read low",0.923
same,normalized growth,"S. cerevisiae deletion strains, locus YJL095W, strain BCK1, active compounds read low",0.806
same,normalized growth,"S. cerevisiae deletion strains, locus YJL128C, strain PBS2, active compounds read low",0.843
same,normalized growth,"S. cerevisiae deletion strains, locus YJL157C, strain FAR1, active compounds read low",0.796
same,normalized growth,"S. cerevisiae deletion strains, locus YJR016C, strain ILV3, active compounds read low",0.913
same,normalized growth,"S. cerevisiae deletion strains, locus YJR066W, strain TOR1 (second series), active compounds read low",0.834
same,normalized growth,"S. cerevisiae deletion strains, locus YJR066W, strain TOR1, active compounds read low",0.827
same,normalized growth,"S. cerevisiae deletion strains, locus YKL048C, strain ELM1, active compounds read low",0.878
same,normalized growth,"S. cerevisiae deletion strains, locus YKL067W, strain YNK1, active compounds read low",0.821
same,normalized growth,"S. cerevisiae deletion strains, locus YKL101W, strain HSL1, active compounds read low",0.862
same,normalized growth,"S. cerevisiae deletion strains, locus YKL193C, strain SDS22, active compounds read low",0.921
same,normalized growth,"S. cerevisiae deletion strains, locus YKL203C, strain TOR2, active compounds read low",0.871
same,normalized growth,"S. cerevisiae deletion strains, locus YLR113W, strain HOG1, active compounds read low",0.736 (active)
same,normalized growth,"S. cerevisiae deletion strains, locus YLR133W, strain CKI1, active compounds read low",0.85
same,normalized growth,"S. cerevisiae deletion strains, locus YLR403W, strain SFP1, active compounds read low",0.8
same,normalized growth,"S. cerevisiae deletion strains, locus YML070W, strain DAK1, active compounds read low",0.824
same,normalized growth,"S. cerevisiae deletion strains, locus YMR001C, strain CDC5, active compounds read low",0.919
same,normalized growth,"S. cerevisiae deletion strains, locus YMR205C, strain PFK2 (second series), active compounds read low",0.824
same,normalized growth,"S. cerevisiae deletion strains, locus YMR277W, strain FCP1, active compounds read low",0.917
same,normalized growth,"S. cerevisiae deletion strains, locus YNL006W, strain LST8, active compounds read low",0.925
same,normalized growth,"S. cerevisiae deletion strains, locus YNL020C, strain ARK1, active compounds read low",0.837
same,normalized growth,"S. cerevisiae deletion strains, locus YNL161W, strain CBK1, active compounds read low",0.922
same,normalized growth,"S. cerevisiae deletion strains, locus YNL183C, strain NPR1, active compounds read low",0.828
same,normalized growth,"S. cerevisiae deletion strains, locus YNL207W, strain RIO2, active compounds read low",0.912
same,normalized growth,"S. cerevisiae deletion strains, locus YNL222W, strain SSU72, active compounds read low",0.924
same,normalized growth,"S. cerevisiae deletion strains, locus YNL307C, strain MCK1 (second series), active compounds read low",0.836
same,normalized growth,"S. cerevisiae deletion strains, locus YOL078W, strain AVO1, active compounds read low",0.903
same,normalized growth,"S. cerevisiae deletion strains, locus YOL136C, strain PFK27, active compounds read low",0.816
same,normalized growth,"S. cerevisiae deletion strains, locus YOR061W, strain CKA2, active compounds read low",0.817
same,normalized growth,"S. cerevisiae deletion strains, locus YOR119C, strain RIO1, active compounds read low",0.892
same,normalized growth,"S. cerevisiae deletion strains, locus YOR231W, strain MKK1, active compounds read low",0.806
same,normalized growth,"S. cerevisiae deletion strains, locus YOR329C, strain SCD5, active compounds read low",0.92
same,normalized growth,"S. cerevisiae deletion strains, locus YPL031C, strain PHO85, active compounds read low",0.807
same,normalized growth,"S. cerevisiae deletion strains, locus YPL153C, strain RAD53, active compounds read low",0.828
same,normalized growth,"S. cerevisiae deletion strains, locus YPL204W, strain HRR25, active compounds read low",0.798
same,normalized growth,"S. cerevisiae deletion strains, locus YPL209C, strain IPL1, active compounds read low",0.923
same,normalized growth,"S. cerevisiae deletion strains, locus YPL256C, strain CLN2, active compounds read low",0.895
same,normalized growth,"S. cerevisiae deletion strains, locus YPR025C, strain CCL1, active compounds read low",0.924
same,normalized growth,"S. cerevisiae deletion strains, locus YPR106W, strain ISR1, active compounds read low",0.875 (active)
same,normalized growth,"S. cerevisiae deletion strains, locus YPR111W, strain DBF20, active compounds read low",0.89
same,normalized growth,"S. cerevisiae deletion strains, strain NNK1, active compounds read low",0.892
same,normalized growth,"S. cerevisiae deletion strains, strain TSCII, active compounds read low",0.906
CC(=O)c1ccc(Sc2ccccn2)c([N+](=O)[O-])c1,normalized growth,"S. cerevisiae deletion strains, locus YAL013W, strain DEP1, active compounds read low",0.996
same,normalized growth,"S. cerevisiae deletion strains, locus YBR229C, strain ROT2, active compounds read low",1
same,normalized growth,"S. cerevisiae deletion strains, locus YCL061C, strain MRC1, active compounds read low",1.02
same,normalized growth,[1],1.01
same,normalized growth,"S. cerevisiae deletion strains, locus YDR150W, strain NUM1, active compounds read low",0.985
same,normalized growth,"S. cerevisiae deletion strains, locus YEL061C, strain CIN8, active compounds read low",0.974
same,normalized growth,"S. cerevisiae deletion strains, locus YGR078C, strain PAC10, active compounds read low",0.986
same,normalized growth,[2],0.71
same,normalized growth,"S. cerevisiae deletion strains, locus YHR087W, strain rtc3, active compounds read low",1.01
same,normalized growth,"S. cerevisiae deletion strains, locus YJL187C, strain SWE1, active compounds read low",0.98
same,normalized growth,"S. cerevisiae deletion strains, locus YJR043C, strain POL32, active compounds read low",1.01
same,normalized growth,"S. cerevisiae deletion strains, locus YJR075W, strain HOC1, active compounds read low",0.973
same,normalized growth,"S. cerevisiae deletion strains, locus YKL190W, strain CNB1, active compounds read low",0.997
same,normalized growth,"S. cerevisiae deletion strains, locus YLR039C, strain RIC1, active compounds read low",0.849
same,normalized growth,"S. cerevisiae deletion strains, locus YLR058C, strain SHM2 (second series), active compounds read low",0.991
same,normalized growth,"S. cerevisiae deletion strains, locus YLR085C, strain ARP6, active compounds read low",0.835
same,normalized growth,"S. cerevisiae deletion strains, locus YLR262C, strain YPT6, active compounds read low",0.822
same,normalized growth,"S. cerevisiae deletion strains, locus YML094W, strain GIM5, active compounds read low",0.983
same,normalized growth,"S. cerevisiae deletion strains, locus YMR219W, strain ESC1, active compounds read low",0.983
same,normalized growth,"S. cerevisiae deletion strains, locus YMR263W, strain SAP30, active compounds read low",0.993
same,normalized growth,"S. cerevisiae deletion strains, locus YMR307W, strain GAS1, active compounds read low",1.04
same,normalized growth,"S. cerevisiae deletion strains, locus YNL128W, strain TEP1, active compounds read low",0.967
same,normalized growth,"S. cerevisiae deletion strains, locus YNL153C, strain GIM3, active compounds read low",0.98
same,normalized growth,"S. cerevisiae deletion strains, locus YNL298W, strain CLA4 (second series), active compounds read low",0.934
same,normalized growth,"S. cerevisiae deletion strains, locus YNL322C, strain KRE1, active compounds read low",0.966
same,normalized growth,"S. cerevisiae deletion strains, locus YNR030W, strain Alg12, active compounds read low",0.99
same,normalized growth,"S. cerevisiae deletion strains, locus YOL006C, strain TOP1, active compounds read low",0.747
same,normalized growth,"S. cerevisiae deletion strains, locus YPL055C, strain LGE1, active compounds read low",0.976
same,normalized growth,"S. cerevisiae deletion strains, locus YPL241C, strain CIN2, active compounds read low",1.01
same,normalized growth,"S. cerevisiae deletion strains, locus YPR135W, strain CTF4, active compounds read low",0.927
same,normalized growth,"S. cerevisiae strains, strain wild type, active compounds read low",0.984
